Vif-APOBEC3F blk: inhibitors of Vif-A3F interaction; HeLa A3F-eYFP + Vif (tagged APOBEC3F with the HIV-1 protein that degrades it), YFP fluorescence increase; Potency, µM (series often up to 46.1 µM), for the others: at the top dose activity, negative = active; 0.2% of 390,000 active; also: potency is read from the fitted curve at half-maximal effect; % of control where 0% means no effect; nearly all actives have a fitted effect of over 65% in size
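Fluorescence increase (Ex 488/Em 500-530) after overnight compound treatment at 37 deg C flags inhibition of Vif-driven A3F-eYFP loss in stable HeLa A3F-eYFP/Vif cells seeded overnight beforehand.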
Giardia killer: Giardia lamblia killing; Giardia lamblia trophozoite viability; activity change, % at 7.66 µM, hits read low; 0.15% of 340,000 active; in the data active = activity change below about -80%; inconclusive = between about -30% and that limit;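 also: parasites exposed to compound for two days anaerobically before the ATP read; % is scaled to controls: 0 for no effect and ±100 for the full control effect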
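Trophozoite viability was measured as ATP-dependent luminescence, read 15-30 min after reagent addition. Before that, parasites at 100 cells/well were exposed to compounds for 48 h, anaerobically, at 37 deg C.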
IL-1B inflam inh: blocks inflammasome-driven IL-1 beta release. THP-1 LPS/ATP IL-1B secretion, AlphaLISA, 16 h; hits give low values. activity change, % at 57.5 µM. 4.7% of 360,000 active. AID 743279; in the data active = activity change below about -50%; inconclusive = mostly about -30% to -49%; also: % is scaled to controls: 0 for no effect and ±100 for the full control effect
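Secreted IL-1B measured by AlphaLISA bead assay after 16 h compound exposure of THP-1 cells; compounds (final up to 57.5 uM) added 1 h before LPS (250 ng/mL) and ATP (1.25 mM) stimulation; lower signal means less secretion.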
SW480 rerep: DNA re-replication induction in SW480 cells; SW480 DNA re-replication, Hoechst DNA content imaging, 48 h; Potency, µM (top dose mostly 46.1 µM), without a hit: top-dose re-replication activation, usual class: activators; 1.8% of 340,000 active; also: potency is read from the fitted curve at half-maximal effect; % of control where 0% means no effect; nearly all actives have a fitted effect of over 55% in size
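Readout is total intensity of Hoechst-stained nuclei, excited at 405 nm and collected at 500-530 nm. Compound treatment lasted 48 hr at 37 C in 5% CO2 before staining.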
Vif-APOBEC3G blk: inhibitors of Vif-APOBEC3G interaction; HeLa A3G-eYFP + Vif (tagged APOBEC3G with the HIV-1 protein that degrades it), YFP fluorescence, overnight; Potency, µM (titrated, usually from 46.1 µM), for inactives: at the highest dose activity, negative = active, actives largely listed as inhibitors; 0.076% of 410,000 active; AID 602310; also: potency is read from the fitted curve at half-maximal effect; % is scaled to controls: 0 for no effect and ±100 for the full control effect; nearly all actives have a fitted effect of over 60% in size
Target sequence (Q9HC16 whole entry, looked up): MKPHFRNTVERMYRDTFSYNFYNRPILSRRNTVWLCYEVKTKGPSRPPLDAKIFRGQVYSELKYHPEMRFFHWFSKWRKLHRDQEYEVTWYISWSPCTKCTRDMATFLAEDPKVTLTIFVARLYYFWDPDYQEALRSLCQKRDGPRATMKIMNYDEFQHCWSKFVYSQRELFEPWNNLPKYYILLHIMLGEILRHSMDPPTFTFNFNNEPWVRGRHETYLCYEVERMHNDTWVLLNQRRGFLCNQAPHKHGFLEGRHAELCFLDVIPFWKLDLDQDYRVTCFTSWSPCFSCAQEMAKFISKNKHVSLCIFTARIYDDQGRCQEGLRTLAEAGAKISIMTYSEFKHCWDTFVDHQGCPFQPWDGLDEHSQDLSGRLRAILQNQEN
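Read-out is eYFP fluorescence (Ex 488/Em 500-530) from Vif-expressing HeLa A3G-eYFP cells; more signal means A3G escaped Vif-mediated degradation. Cells plated overnight, compound pinned in, incubated overnight at 37 deg C.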
MCF10A rerep: DNA re-replication induction in MCF 10a cells | AID 624296 | Potency, µM (highest dose often 46.1 µM), for inactives: at the highest dose activity, positive = re-replication, actives largely listed as activators | MCF 10A DNA re-replication, Hoechst nuclear intensity, 48 h | 2.9% of 350,000 active; also: potency is read from the fitted curve at half-maximal effect; % of control where 0% means no effect; nearly all actives have a fitted effect of over 50% in size
* = called active by the depositor; i = inactive; ? = inconclusive; nt = not tested or not shown. Rows were chosen to be rich in hits. Some 6.9% of all compounds tested hit in one or more screens of this group. Unless noted, calls follow the shape of the dose curve; as a rule, active = well fitted curve in the direction sought with a large enough effect; inconclusive = small, poorly fitted or top-dose-only effect, or another doubt; inactive = no such curve, though single readings can be large; an effect the other way counts as inactive or inconclusive.

SMILES	Vif-APOBEC3F blk	Giardia killer	IL-1B inflam inh	SW480 rerep	Vif-APOBEC3G blk	MCF10A rerep
O=C(Nc1ccccc1C(F)(F)F)C1CCCC1	8.1%	-15.0	2.5	-4.8%	1.9%	0.0%
O=C(CN1C(=O)COc2ccc(S(=O)(=O)N3CCOCC3)cc21)N1CCN(c2cccc(C(F)(F)F)c2)CC1	-8.1%	nt	nt	nt	3.7%	nt
COc1ccccc1N1CCN(c2nc3ccc(C)cc3n3nnnc23)CC1	-17.0%	nt	nt	nt	-3.0%	nt
N#CC(C#N)=Cc1cc2ccccc2nc1N1CCCCC1	-8.1%	-16.6	-103.6*	1.0%	-1.2%	?
Cn1c(=O)c2ccccc2n2c(=S)[nH]nc12	-2.9%	-4.7	26.7	-13.5%	0.1%	2.1%
O=C(Nc1ccc2c(c1)CCC2)c1cccs1	6.8%	-10.7	-63.4*	-2.6%	0.3%	0.0%
COc1ccc(N(Cc2ccccc2)C(=O)c2nc(S(C)(=O)=O)ncc2Cl)cc1	5.6%	nt	nt	nt	-30.0%	nt
Cc1cc2ccc(Cl)nc2nc1C	nt	nt	nt	nt	-3.2%	nt
Cc1ccc2c(Cl)c(C(=O)Nc3ccc4c(c3)OCO4)sc2c1	-1.2%	-5.8	-3.9	20.6µM*	-1.2%	?
COc1ccc(-c2c(C(F)(F)F)oc3cc(OCC(=O)Nc4ccccc4C(F)(F)F)ccc3c2=O)cc1OC	-23.6%	20.0	13.0	2.8%	-1.0%	8.2µM*
O=C(CCCCCn1c(=S)[nH]c2ccc(N3CCOCC3)cc2c1=O)NCc1ccccc1	3.4%	7.5	15.7	-2.5%	2.0%	21.9%
O=C(NCc1cccnc1)c1nn(-c2ccc(F)cc2)nc1CO	0.9%	nt	nt	nt	-2.3%	nt
CCOc1cc(C(=S)N2CCCC2)ccc1O	7.5%	-14.6	10.1	0.9%	1.8%	?
COc1cc2cc(C(=O)N/N=C/c3ccc(F)cc3)[nH]c2cc1OC	7.2%	2.8	-11.4	-15.0%	-12.2%	-4.0%
c1cc2c(cc1-c1csc(NNC3=NCCCCC3)n1)OCCO2	-7.3%	2.7	-101.5*	-2.8%	3.8%	1.5%
CCOc1ccccc1CNC(=O)C1CCCN(c2ncnc3onc(-c4ccc(F)cc4)c23)C1 (stereo not given)	-11.9%	nt	nt	nt	1.7%	nt
O=[N+]([O-])c1ccc(-c2nc(Cl)c3c(n2)CCCC3)o1	-6.5%	nt	-93.8*	nt	-14.4%	nt
Cc1ccc(-c2nc3cccnc3o2)cc1NC(=O)COc1ccc(C(C)(C)C)cc1	-0.2%	2.3	-9.1	?	-4.6%	18.4µM*
COc1ccc(OC)c(CCNC(=O)C(C)n2c(C)c3cnn(-c4ccccc4)c(=O)c3c2C)c1 (stereo not given)	9.5%	nt	nt	nt	3.8%	nt
COc1ccc(-c2noc(C3CCCN(C(=O)Nc4ccccc4)C3)n2)cc1 (stereo not given)	1.6%	1.3	-1.6	-72.1%	3.7%	?
CCOc1ccc2nc(NC3=NC(C)(C)C=C(C)N3)nc(C)c2c1	3.1%	-11.4	-25.7	3.8%	1.0%	10.3%
O=C(N/N=C/c1ccc(O)cc1)c1[nH]c2ccc(Br)cc2c1-c1ccccc1	7.3%	-5.6	122.3	7.31µM*	?	?
COc1ccc(-c2nc3c(c(SCC(=O)N4CCCCC4)n2)Cc2c(CO)cnc(C)c2O3)cc1	7.3%	nt	nt	nt	2.9%	nt
CC[N+]1(CC(=O)c2ccc(I)cc2)CCCCC1	nt	nt	nt	nt	-4.8%	nt
CCOc1ccc2cc(C3CC(c4ccco4)=NN3S(C)(=O)=O)c(Cl)nc2c1 (stereo not given)	-10.3%	-2.2	-60.3*	-0.4%	-0.8%	-0.6%
SMILES	Vif-APOBEC3F blk	Giardia killer	IL-1B inflam inh	SW480 rerep	Vif-APOBEC3G blk	MCF10A rerep
O=S(=O)(c1ccc(C2CCCCC2)cc1)N1CCCC1	-1.6%	9.0	-64.7*	-8.4%	0.8%	9.7%
CCOc1ccccc1NC(=O)Cn1c(=O)n(-c2ccc(C)cc2)c(=O)c2c1cnn2C	-7.9%	nt	nt	nt	-2.2%	nt
COC(=O)CNC(c1ccccc1)c1cc(Br)ccc1NC(=O)CCN1CCOCC1 (stereo not given)	1.0%	3.8	-55.4*	?	-22.3%	18.4µM*
CC(=O)N1CCc2cc(S(=O)(=O)NC(Cc3ccccc3)C(=O)NCc3ccccc3)ccc21 (stereo not given)	-3.1%	nt	nt	nt	0.3%	nt
Cc1c(NC(=O)c2ccc(C(C)(C)C)cc2)cccc1[N+](=O)[O-]	-3.6%	34.6	-51.7*	26.6%	2.3%	15.1%
COc1ccc(NC(=O)Nc2nc(C(N)Cc3ccc(C(F)(F)F)cc3)cs2)cc1 (stereo not given)	nt	nt	?	nt	4.4%	nt
CCN1CCCC1CN(Cc1cc2c(C)cc(C)cc2[nH]c1=O)C(=O)NC1CCCCC1 (stereo not given)	2.9%	2.4	-67.4*	1.8%	-3.4%	16.3%
COC(=O)c1c(NC(=O)/C=C/C(=O)O)sc(C)c1-c1ccc(C(C)C)cc1	10.7%	-3.0	-101.3*	14.6µM*	-10.6%	3.26µM*
CO/N=C1\CCCc2c(C(=O)NN)sc(SC)c21	-7.0%	19.5	36.0	?	?	16.4µM*
c1ccc(-c2ccc3c(c2)c2c4n3CCN=C4CCC2)cc1	-12.1%	0.1	?	?	-9.5%	8.2µM*
CN(Cc1ccccc1N1CCCC1)C(=O)c1cc2cc(Cl)ccc2o1	6.6%	?	16.7	-25.0%	0.8%	14.6µM*
Cn1cc(/C=C2\SC(=S)N(NC(=O)c3ccccc3Cl)C2=O)c2ccccc21	11.2µM*	-26.6	-6.6	3.7%	?	-11.4%
Cc1ccc(NC(=O)C2CCCN(c3nnc(C)c4c(C)n(-c5ccccc5)nc34)C2)cc1Cl (stereo not given)	-1.0%	nt	nt	nt	0.8%	nt
O=C(CSc1nnc2ccc3ccccc3n12)Nc1ccccc1Cl	-1.7%	nt	nt	nt	-1.0%	nt
O=C(c1ccccc1NS(=O)(=O)c1ccc2c(c1)OCCO2)N1CCOCC1	-1.9%	8.4	7.1	11.6µM*	-0.6%	6.51µM*
COc1ccc(C)cc1NC(=O)c1nnn(-c2c(C)cccc2C)c1C	1.5%	nt	nt	nt	4.1%	nt
COc1ccccc1CNC(=O)C1CCCN(c2nnc(-n3c(C)ccc3C)s2)C1 (stereo not given)	0.8%	nt	nt	nt	-1.7%	nt
O=C(NC(NC(=S)Nc1c(Cl)cccc1Cl)C(Cl)(Cl)Cl)c1cccc([N+](=O)[O-])c1 (stereo not given)	?	-11.6	-26.5	?	?	6.51µM*
Cc1ccc2[nH]c(=O)c(CN(CCO)Cc3nnnn3Cc3ccco3)cc2c1	nt	-6.2	nt	nt	-1.2%	nt
O=C(C[n+]1csc2ccccc21)c1ccccc1	nt	nt	nt	nt	-1.1%	nt
Cc1cc2c(cc1C)N(C(=O)CCl)CC(=O)N2	6.1%	nt	-65.4*	nt	?	nt
O=[N+]([O-])c1cc(Cl)cc2c1nc(NCCO)c1ccccc12	-1.9%	-15.2	-82.9*	?	-19.5%	18.0%
CCc1ccc(NC(=O)CN(c2ccc(C)cc2)S(=O)(=O)c2cccs2)cc1	0.5%	nt	nt	nt	1.4%	nt
O=c1c2ccccc2sn1-c1ccc(S(=O)(=O)N2CCCCC2)cc1	-0.3%	-1.4	-91.4*	1.1%	2.0%	-5.9%

Screens (PubChem)
